About 3,100 (0.84%) of roughly 370,000 compounds were called active. This excerpt belongs to a sample that is enriched for actives. Unmarked numbers belong to inactive results.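 Rule for the calls: active = inhibition above the mean of compounds lying between control limits plus 3 SD, set per campaign (cut at about 8.5% in these data); inactive = the rest.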
Molecular target: Disintegrin and metalloproteinase domain-containing protein 17 (Homo sapiens) (UniProt P78536)
Test: ADAM17 inhibitors, primary screen, biochemical, QFRET (AID 720648);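 note: 0% = DMSO-only wells as the low control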
Conditions: recombinant ADAM17, EDANS/DABCYL FRET peptide cleavage; at 6.95 µM; stronger effect = higher value

Disintegrin and metalloproteinase domain-containing protein 17 (Homo sapiens), sequence (P78536 215-824 limits assumed): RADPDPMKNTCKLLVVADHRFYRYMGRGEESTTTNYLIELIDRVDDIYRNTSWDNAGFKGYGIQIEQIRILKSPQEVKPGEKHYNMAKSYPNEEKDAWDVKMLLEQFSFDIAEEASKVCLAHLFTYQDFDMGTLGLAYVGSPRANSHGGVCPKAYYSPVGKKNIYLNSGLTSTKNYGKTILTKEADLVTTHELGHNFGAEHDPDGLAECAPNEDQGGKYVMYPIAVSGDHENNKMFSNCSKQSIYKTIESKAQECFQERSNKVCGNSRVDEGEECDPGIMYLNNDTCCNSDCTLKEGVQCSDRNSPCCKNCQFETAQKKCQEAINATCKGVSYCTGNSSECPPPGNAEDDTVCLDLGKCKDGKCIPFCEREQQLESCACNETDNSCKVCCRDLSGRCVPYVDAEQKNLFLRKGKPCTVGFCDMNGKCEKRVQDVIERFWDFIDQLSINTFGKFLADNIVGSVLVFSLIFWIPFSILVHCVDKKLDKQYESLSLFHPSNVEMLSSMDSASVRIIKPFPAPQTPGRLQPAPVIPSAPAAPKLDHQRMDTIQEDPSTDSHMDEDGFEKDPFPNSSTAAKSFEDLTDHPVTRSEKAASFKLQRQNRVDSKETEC

Structure (SMILES)	inhibition
C=CCN1C(=O)[C@@H](CC(=O)N2CCN(C(=O)OCC)CC2)[C@]2(C(=O)OCC)CCCCC/C=C/12	-4.2%
CC(C)CNC(=O)OCc1cn(Cc2ccc(F)cc2)nn1	3.83%
CCS(=O)(=O)Nc1ccc(C2=NN(S(=O)(=O)c3ccc(F)cc3)C(c3ccco3)C2)cc1 (stereo not given)	3.46%
COC(CNC(=O)[C@H](Cc1ccccc1)NC1(C(=O)NC2CCCCC2)CCCCC1)OC	-1.27%
CN(CC(=O)Nc1ccc(S(=O)(=O)N2CCCC2)cc1)Cc1ccc(Cl)c(Cl)c1	4.22%
CCOC(=O)[C@]12CCCCC/C=C\1N(Cc1ccc(OC)cc1)C(=O)[C@H]2CC(=O)NCc1ccc(C)o1	-1.43%
CCOc1ccc(OCC)c(-c2c(=O)n(OCc3ccc(Cl)cc3)c3ccccc3[n+]2[O-])c1	9.36% (active)
CCOC(=O)[C@]12CCCC=C1N(CCCOC)C(=O)[C@@H]2CC(=O)N1CCOCC1	2.05%
N#Cc1ccc(OC[C@@H](O)CN2CCC(C(O)(c3ccccc3)c3ccccc3)CC2)c(F)c1	0.92%
Cc1ccc(S(=O)(=O)NCCSc2ccccc2)cc1[N+](=O)[O-]	10.7% (active)
Cc1cc(NS(=O)(=O)c2ccc(NC(=O)CSc3nnc(SCc4ccc(F)cc4)s3)cc2)nc(C)n1	2.06%
COC(=O)C1CN(CC(C)C)CCS(=O)(=O)N1Cc1ccc(F)cc1 (stereo not given)	-5.05%
COc1ccc(C2Nc3ccccc3C(=O)N2Cc2cccs2)cc1COc1c(C)cccc1C (stereo not given)	-93.1%
COc1ccc(CSc2nnc(-c3cccc(C)c3)n2C)cc1	-0.21%
COc1ccc2c(c1)CN1CN(CCc3ccccc3)S(=O)(=O)CC21 (stereo not given)	-6.46%
COc1ccc(S[C@]2(C(=O)N(C)C)CC(=O)N(c3ccc(OC)cc3)[C@@H]2c2ccc(OC)cc2)cc1	3.23%
O=C(CC(=O)N/N=C\c1cccc(Cl)c1Cl)NCc1ccccc1	-1.85%
C=CCN1[C@H](CC(C)C)COc2cccc(N3CCCC3)c2S1(=O)=O	-8.01%
CC(C)N(C(=O)[C@H]1C[C@H](CC(=O)NCCC2=CCCCC2)C(=O)N2CCc3c([nH]c4cc(CCC(=O)N(C)C)ccc34)[C@]12C)C(C)C	-3.26%
CCCCN1CCN(C(=O)c2ccc3c(c2)NC(=O)C(C)(C)O3)CC1	1.41%
COc1ccc(Cn2cc(CN3[C@@H](CC(C)C)COc4cc(Br)ccc4S3(=O)=O)nn2)cc1	1.7%
COC(=O)[C@]12C[C@H](CC(=O)NCC34CC5CC(CC(C5)C3)C4)C(=O)N(Cc3ccc(Cl)cc3Cl)C1=C[C@H](COCc1ccccc1)O[C@@H]2C	-3.09%
CCOc1ccccc1CNS(=O)(=O)c1cc(-c2cc(C)no2)ccc1C	10.2% (active)
CCOc1ccc(Nc2nc(Cc3nnc(SCC(=O)c4ccc(C)cc4)o3)cs2)cc1	13.7% (active)
Cn1c(Nc2ccccc2)cc(=O)n(C)c1=O	-0.84%
COC(=O)[C@]1(C#N)CC(=O)N(CC2CCCCC2)[C@@H]1c1ccccc1	4.54%
CC(C)C(C#CC1CC1)N(Cc1ccc2c(c1)OCO2)C(N)=NC(=O)/C=C/c1cccc(C(F)(F)F)c1 (stereo not given)	-3.71%
C=CS(=O)(=O)N(Cc1nnn(Cc2ccccc2)c1Br)[C@H](C(=O)OC)C(C)C	2.02%

Structure (SMILES)	inhibition
CC(NCc1ccco1)C(=O)N1CCCCC1 (stereo not given)	0.39%
O=C(COC(=O)c1ccccc1)Nc1ccccc1Sc1ccccc1	9.99% (active)
O=C(NC1CCCCN(Cc2cccc(C(F)(F)F)c2)C1=O)c1ccccc1I (stereo not given)	-0.37%
CCOC(=O)c1c(S(=O)(=O)Nc2cccc(Cl)c2)c(C)n(C)c1C	-9.22%
O=C(Nc1cc(-c2ccccc2)nn1-c1ccccc1F)c1ccc([N+](=O)[O-])cc1	2.52%
Cc1c(C)c2ccc(OCC(=O)N3CCN(c4cccc(Cl)c4)CC3)cc2oc1=O	-9.1%
N#Cc1nc(Cc2cccc3ccccc23)oc1NCc1ccc2c(c1)OCO2	9.51% (active)
CCN1C(=O)[C@H]2[C@@H](c3ccc(C)cc3)N3C(=O)N(c4cccc(Br)c4)C(=O)[C@@]3(CC)[C@H]2C1=O	1.14%
COc1ccc(C(=O)C2CCCN(C(=O)c3cnsn3)C2)c(C)c1 (stereo not given)	-4.24%
CCC(C)(C)c1ccc(Oc2ccc(NC(=O)COC(=O)C3=COCCO3)cc2)cc1	15.7% (active)
O=C(CN1CCN(c2ncc(C(F)(F)F)cc2Cl)CC1)Nc1ccc2c(c1)OCO2	-4.94%
CC(C)C(=O)Nc1cccc(NC(=S)NC(=O)C(c2ccccc2)c2ccccc2)c1	9.39% (active)
CCn1c(SCC(=O)c2ccc(Cl)s2)nnc1-c1cccs1	-2.07%
COc1ccc(Cn2cc(CN3CCS(=O)(=O)N(Cc4ccc(-c5cccc(Cl)c5)cc4)C(C)C3=O)nn2)cc1 (stereo not given)	10% (active)
COc1ccc(C(=O)NC2CC(C)(C)NC(C)(C)C2)cc1OC	-2.12%
Clc1ccc(-n2c(SC/C=C/c3ccccc3)nnc2-c2ccco2)cc1	8.36%
CSc1ccc(CNC(=O)c2ccc(NC(=O)C3=CSCCO3)cc2)cc1	0.22%
O=S1(=O)c2ccc(Br)cc2OC[C@H](Cc2ccccc2)N1Cc1cn(Cc2ccccc2)nn1	-10.2%
COC(=O)C1CN(Cc2ccc(F)cc2)CCS(=O)(=O)N1Cc1ccc(Cl)cc1 (stereo not given)	-3.73%
Cc1ccc(-n2c(SCC(=O)Nc3cccc4ccccc34)nnc2-c2ccccn2)cc1	0.17%
Cn1nc(C(F)(F)F)c2cc(C(=O)N3CCOCC3)sc21	-1.03%
CCCCOCCCNC(=O)C[C@H]1C[C@@]2(C(=O)OC)C(=C[C@H](C(C)(C)C)O[C@@H]2C)N(CCc2ccc(OC)c(OC)c2)C1=O	4.52%
Cc1ccc(S(=O)(=O)N(C)CC(=O)NCCc2c[nH]c3ccccc23)cc1	0.52%
O=C(CSc1nc2c(c(=O)[nH]1)CCCC2)N1CCCCC1	-1.39%
CCCC(=O)Nc1cccc(NC(=S)NC(=O)C(C)Oc2ccc(Cl)cc2Cl)c1 (stereo not given)	2.78%
COc1ccc(-n2c(SCC(=O)NC3CCCC3)nnc2-c2ccncc2)cc1	-3.54%
Cc1ccc(CC2(C)C(=O)Nc3ccc(OC(F)(F)F)cc32)cc1 (stereo not given)	8.02%

From PubChem BioAssay AID720648 (The Scripps Research Institute Molecular Screening Center, 2013)
